In all, about 310,000 compounds went through this assay and about 2,200 (0.71%) showed an effect of 50% or more. Effects have a minus sign here. This excerpt belongs to a sample that is enriched for strong results.

The target of the experiment is human ether-à-go-go-related gene (hERG) potassium channel (human, UniProt Q12809). The experiment can be described thus: primary screen, population patch clamp on CHO cells stably expressing hERG; higher = less effect of the substance.
Sequence of human ether-à-go-go-related gene (hERG) potassium channel (Q12809 whole entry, looked up): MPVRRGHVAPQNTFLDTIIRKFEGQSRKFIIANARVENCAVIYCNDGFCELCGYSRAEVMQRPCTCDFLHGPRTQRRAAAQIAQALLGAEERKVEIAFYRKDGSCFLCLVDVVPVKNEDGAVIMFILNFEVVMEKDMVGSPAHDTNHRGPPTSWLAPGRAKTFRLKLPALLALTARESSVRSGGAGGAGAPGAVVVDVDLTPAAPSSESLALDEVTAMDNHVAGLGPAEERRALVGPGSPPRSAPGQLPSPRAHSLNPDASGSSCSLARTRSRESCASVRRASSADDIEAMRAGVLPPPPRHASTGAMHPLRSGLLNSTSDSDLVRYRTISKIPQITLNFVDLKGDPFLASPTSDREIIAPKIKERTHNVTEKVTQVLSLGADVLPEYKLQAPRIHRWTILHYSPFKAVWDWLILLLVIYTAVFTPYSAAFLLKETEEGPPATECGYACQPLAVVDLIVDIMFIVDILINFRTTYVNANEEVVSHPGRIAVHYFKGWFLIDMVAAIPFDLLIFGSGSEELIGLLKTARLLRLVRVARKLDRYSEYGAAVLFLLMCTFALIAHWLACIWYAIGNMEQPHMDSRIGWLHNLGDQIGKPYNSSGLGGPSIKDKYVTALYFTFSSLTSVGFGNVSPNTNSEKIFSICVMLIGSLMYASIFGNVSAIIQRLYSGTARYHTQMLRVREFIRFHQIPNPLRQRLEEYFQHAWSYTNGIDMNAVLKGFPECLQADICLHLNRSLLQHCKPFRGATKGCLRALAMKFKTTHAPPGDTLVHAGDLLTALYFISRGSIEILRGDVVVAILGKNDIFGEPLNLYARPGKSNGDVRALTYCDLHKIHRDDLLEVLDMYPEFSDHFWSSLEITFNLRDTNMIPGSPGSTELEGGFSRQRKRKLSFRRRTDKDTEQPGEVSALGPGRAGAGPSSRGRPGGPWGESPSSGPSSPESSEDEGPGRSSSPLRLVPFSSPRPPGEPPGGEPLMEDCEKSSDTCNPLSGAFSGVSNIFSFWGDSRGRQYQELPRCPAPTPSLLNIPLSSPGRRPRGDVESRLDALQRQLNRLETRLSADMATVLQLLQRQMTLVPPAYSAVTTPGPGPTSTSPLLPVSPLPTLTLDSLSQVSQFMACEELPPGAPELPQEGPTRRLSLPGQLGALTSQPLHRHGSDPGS
`CN/C=C(/Cl)P(=O)(OC(C)C)OC(C)C`: the “hERG current change (%, negative = inhibition) at 1uM” value is 11%.
With `O=C(c1ccc(Cl)s1)N1CCCC1`, the “hERG current change (%, negative = inhibition) at 1uM” value is listed as 6.35%.
The same measure for `COCCCNC(=O)CC(C)c1ccccc1` (stereo not shown): 8.27%.
The same measure for `COCCn1c(=N)c(C(=O)NCCc2ccccc2)cc2c(=O)n3cccc(C)c3nc21`: -86.1%; for `Cc1ccc(-c2cc(C(=O)N3CCN(C4CCS(=O)(=O)C4)CC3)c3ccccc3n2)cc1` (stereo not shown): -3.04%; for `CCN1/C(=C/c2ccc3ccccc3[n+]2CC)C=Cc2ccccc21.[Cl-]`: -89.5%.
The result for `Cc1[nH]n(-c2ccc([N+](=O)[O-])cc2)c(=O)c1C=NCCN1CCN(C(=O)c2ccccc2F)CC1` reads -34.2%; that for `COc1ccc(C2C(C(=O)Nc3cccnc3)=C(C)Nc3nc(-c4cccs4)nn32)cc1` (stereo not shown), -2.21%.
As to `CCCc1nnc(NC(=O)c2nc(S(=O)(=O)Cc3cccc(C)c3)ncc2Cl)s1`, the “hERG current change (%, negative = inhibition) at 1uM” value was 21%.
The result for `CCCCN(CCCC)CCNC(=O)c1cn(CC)c2ccc(S(=O)(=O)N(C)C3CCCCC3)cc2c1=O` reads -84.2%; that for `CCCNc1c(NS(=O)(=O)c2ccc(C(C)(C)C)cc2)c(=O)oc2ccccc12`, 9.75%.
The same measure for `O=C(NCC1(N2CCCCC2)CCCCC1)C1CC(=O)N(c2ccc3c(c2)OCCO3)C1` (stereo not shown): 14.3%.
As to `O=C(c1cc(-c2ccc(Cl)cc2)n(-c2cc(Cl)ccc2Cl)n1)N1CCOCC1`, the “hERG current change (%, negative = inhibition) at 1uM” value is reported as -3.98%.
The same measure for `CCCOc1ccc(C2c3c(oc4cc(C)c(C)cc4c3=O)C(=O)N2CCCN2CCOCC2)cc1` (stereo not shown): 7.1%.
The same measure for `CCCCc1nn(-c2cc(Cl)ccc2OC)c2c1C(=O)CCC2`: 12.2%; for `CCn1c(SCC(=O)NCc2ccc3c(c2)OCO3)nnc1-c1c[nH]c2ccccc12`: 14.9%; for `CNC(=O)CN(c1cc(C)ccc1C)S(C)(=O)=O`: 2.83%.
Consider `CC1CCCCC1NC(=O)CCNS(=O)(=O)c1ccc(Cl)cc1` (stereo not shown), for which the “hERG current change (%, negative = inhibition) at 1uM” value came out at 7.29%.
The same measure for `N#Cc1nc(COc2cccc(Cl)c2)oc1NCc1ccco1`: -1.39%; for `CCOc1ccc2[nH]c3nc(SCC(=O)OC(C)C)nnc3c2c1`: 14.6%.
For the compound `CC1CN(C(=S)Nc2cccc(Cl)c2Cl)CC(C)O1` (stereo not shown), the “hERG current change (%, negative = inhibition) at 1uM” value is 2.73%.
The result for `Clc1ccc(CSc2nnc(-c3cccnc3)n2Cc2ccco2)c(Cl)c1` reads -42.3%.
The same measure for `Cc1ccccc1C(=O)NC1CCN(C(=O)N2CCOCC2)CC1`: 12.6%; for `CCOC(=O)c1sc(=S)n(-c2cc(OC)ccc2OC)c1N`: 6.58%; for `CCOc1ccc2nc(N3CCC(C(=O)N4CCN(c5ncccn5)CC4)CC3)sc2c1`: 4.83%.
The same measure for `CN1C2C=C(N(C(=O)c3ccc(Cl)cc3)c3ccccc3)CC1CC2.Cl` (stereo not shown): -69.8%; for `O=C(c1cc([N+](=O)[O-])ccc1N1CCOCC1)N1CCN(c2ccc([N+](=O)[O-])cc2)CC1`: -74%.
In the case of `CCOc1ccc(C(O)Cn2c(=N)n(CCN3CCCCC3)c3ccccc32)cc1.Cl` (stereo not shown), the “hERG current change (%, negative = inhibition) at 1uM” value is -56%.
The result for `CCOc1ccccc1CN1CCN(Cc2nc3ccccc3s2)CC1CCO` (stereo not shown) reads -67.7%.
The result for `Cn1c(OCc2ccco2)nc2c1c(=O)n(Cc1ccc(Cl)c(Cl)c1)c(=O)n2C` reads 6.62%; that for `COc1ccc(Nc2ncnc3ccccc23)c(OC)c1.Cl`, -0.118%.
The same measure for `CCc1ccc(-c2cc(C)no2)cc1S(=O)(=O)N1CCN(C(=O)c2ccco2)CC1`: -4.73%; for `COc1cccc(CN2CCCC(C(=O)c3ccc4c(c3)OCO4)C2)c1OC` (stereo not shown): -25.3%.
`Cn1c(=O)c2c(ncn2CC(=O)N2CCN(c3ccccc3)CC2)n(C)c1=O`: the “hERG current change (%, negative = inhibition) at 1uM” value is reported as 8.13%.
The result for `COC(=O)c1ccccc1NC(=O)CN1CCC(C)CC1` reads -0.0967%; that for `CN1CCN(Cc2ccccc2Sc2ccccc2)CC1.O=C(O)/C=C\C(=O)O`, -68.1%; that for `Cc1ccc(C(=O)c2cc(Br)ccc2N)cc1`, 12.5%.
The result for `Cc1ccc(NC(=O)c2ccncc2)cc1S(=O)(=O)N(C)C` reads 0.0196%; that for `CC(=O)Nc1cccc(NC(=O)CSc2nnc3ccc(-c4cccnc4)nn23)c1`, 13.1%; that for `Cc1ccc(N2CC(C(=O)Nc3ccccc3C(=O)NC3CCCCC3)CC2=O)cc1` (stereo not shown), 5.42%.
Take `Cc1[nH]c(=O)[nH]c(=O)c1S(=O)(=O)Nc1cccc([N+](=O)[O-])c1C`: the “hERG current change (%, negative = inhibition) at 1uM” value worked out at 11.5%.
For the compound `CCCCCC(=O)N1CCN(CCN=CC2=C(O)CC(c3cccs3)CC2=O)CC1` (stereo not shown), the “hERG current change (%, negative = inhibition) at 1uM” value is recorded as -109%.
The result for `Cc1ccc(S(=O)(=O)Nc2ccc(-c3ccc4nncn4n3)cc2)cc1` reads 24.9%; that for `COCCNc1c2c(nc3c(-c4ccccc4)c(C)nn13)CCCC2`, 5.77%; that for `O=C(CCN1CCCCC1)NCC(=O)Nc1ccc(Br)cc1C(=O)c1ccccc1`, -78.1%.
As for `Cc1cccc(OCC(=O)Nc2ccc3c(c2)nc(CCN2CCCCC2)n3C)c1`, the “hERG current change (%, negative = inhibition) at 1uM” value was -58.3%.
For the compound `CN1CCN(CC#CC(C)(O)C2CC3C=CC2C3)CC1.Cl` (stereo not shown), the “hERG current change (%, negative = inhibition) at 1uM” value came to 10.8%.
The same measure for `C(=NCCCN1CCOCC1)c1ccc2c(c1)OCO2`: 16.1%; for `Cc1ccc(S(=O)(=O)N2CCN(C(=O)CCC(=O)N3CCc4ccccc43)CC2)cc1`: 3.11%; for `COc1ccc(CC(=O)Nc2c(C(=O)N3CCN(c4ccccc4OC)CC3)oc3ccccc23)cc1OC`: 9.46%.
Regarding `Cc1ccc(-c2nc(CN3CCCC(C(=O)N4CCOCC4)C3)c(C)o2)cc1` (stereo not shown), the “hERG current change (%, negative = inhibition) at 1uM” value worked out at -9.44%.
For the compound `CC[n+]1c(/C=C/C=C/N(C(C)=O)c2ccccc2)sc2cc(OC)ccc21.[I-]`, the “hERG current change (%, negative = inhibition) at 1uM” value turned out to be 7.77%.

The record behind these values is publication PMC4336329 (PLoS ONE, 2015).
